# Experimental data published in PubChem BioAssay AID2280 (The Scripps Research Institute Molecular Screening Center, 2010).
# “And” between values parts separate entries of the source, which are not always exact repeats. Equal entries are not always repeated. Hit rate of the full screen: of about 320,000 compounds, about 1,400 (0.44%) were called active. This is one part of a sample in which actives are shown more often than they occur.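 The calls were made as follows: active = percent inhibition above a per-plate cutoff, the plate mean of test compounds plus 3 SD (cut at about 30% in these data); inactive = the rest.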 A structure can be active in one record and inactive in another.
# Target: Female germline-specific tumor suppressor gld-1 (Caenorhabditis elegans) (UniProt Q17339)
# Sequence (Q17339 whole entry, looked up): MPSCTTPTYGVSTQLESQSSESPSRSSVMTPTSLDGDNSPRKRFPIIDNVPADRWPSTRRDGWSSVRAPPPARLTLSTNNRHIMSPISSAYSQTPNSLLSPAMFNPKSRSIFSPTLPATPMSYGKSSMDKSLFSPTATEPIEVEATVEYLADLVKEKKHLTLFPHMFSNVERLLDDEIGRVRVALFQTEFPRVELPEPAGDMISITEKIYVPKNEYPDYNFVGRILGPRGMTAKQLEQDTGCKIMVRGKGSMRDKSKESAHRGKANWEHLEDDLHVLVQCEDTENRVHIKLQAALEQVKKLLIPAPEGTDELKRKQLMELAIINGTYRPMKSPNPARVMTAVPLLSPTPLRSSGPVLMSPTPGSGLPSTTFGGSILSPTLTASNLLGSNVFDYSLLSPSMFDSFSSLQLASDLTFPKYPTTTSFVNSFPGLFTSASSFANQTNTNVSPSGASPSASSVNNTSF
# Assay: small molecules blocking C. elegans GLD-1 RNA recognition – biochemical, fluorescence polarization, primary screen (AID 2280);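 also: 0% = DMSO wells with GLD-1 and probe and 100% = wells lacking GLD-1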
# Settings: purified GLD-1 + fluorescein TGE RNA, at 5.96 µM, stronger effect = higher value
row,SMILES,inhibition
1,CCOc1ccc(NC(=O)CSc2ncnc3c2sc2ccccc23)cc1,7.48% (inactive)
2,Oc1ccc(-c2onc3ccc(Cl)cc23)cc1,8.29% (inactive)
3,NS(=O)(=O)c1ccc(NC(=O)COC(=O)c2c3c(nc4ccccc24)/C(=C\c2ccc4c(c2)OCO4)CCC3)cc1,105% (active)
4,COCCn1c(N)c(N(Cc2ccccc2)C(=O)C2CCCCC2)c(=O)[nH]c1=O,7.47% (inactive)
5,CCn1c(=S)[nH]c2sc3c(c2c1=O)CCCCC3,-5.76% (inactive)
6,Cc1ccc(S(=O)(=O)c2c[nH]c3ccc(Cl)cc3c2=O)cc1,1.43% (inactive)
7,Cc1ccccc1Nc1nc(N)nc(CSc2nnc3ccccn23)n1,35.3% (active)
8,Cc1cc(N2C(=O)C(O)=C(C(=O)c3ccc(C)o3)C2c2ccc(OCc3ccccc3)cc2)no1 (configuration not stated),12.7% (inactive)
9,CCOC(=O)c1cc(C#N)c(N2CCCCC2)nc1-c1ccccc1,-3.77% (inactive)
10,CSc1ccc(S(=O)(=O)N2CCC(C(=O)NCc3ccncc3)CC2)cc1,-3.16% (inactive)
11,COC/C=C/C1=CC2=CC(=O)C(C)(OC(=O)CCC(=O)OC)C(=O)C2=CO1 (configuration not stated),46.7% (active)
12,O=C(Nc1cccc(F)c1)N1C2CCC1CC(O)(c1cccnc1)C2 (configuration not stated),-5.02% (inactive)
13,CC(C)N(C(=O)COC(=O)c1ccccc1C(=O)N1CCN(c2ccc(F)cc2)CC1)C(C)C,6.66% (inactive)
14,COc1cccc(-n2c(SCC(=O)NC3CCS(=O)(=O)C3)nc3ccccc3c2=O)c1 (configuration not stated),1.53% (inactive)
15,COC(=O)CCCC1=CC2=CC(=O)C(C)(OC(=O)c3cccs3)C(=O)C2=CN1c1cccc(C#N)c1 (configuration not stated),38.1% (active)
16,N#CCc1ccc(NC(=O)c2ccccc2C(=O)Nc2ccc(CC#N)cc2)cc1,-0.7% (inactive)
17,O=C(COC(=O)c1cccc(Br)c1)Nc1cccc2c1C(=O)c1ccccc1C2=O,7.63% (inactive)
18,COc1ccc(CNC(=O)Cc2ccc(-c3ccccc3)cc2)cc1OC,11.5% (inactive)
19,C=CCOc1cccc(C2C(C(=O)c3ccc(C)o3)=C(O)C(=O)N2c2nnc(C)s2)c1 (configuration not stated),91.3% (active)
20,O=C(COC(=O)c1ccncc1)Nc1ccc2c(c1)OCO2,-0.85% (inactive)
21,COc1cc(C2C(C(=O)c3ccco3)=C(O)C(=O)N2c2cc(C)on2)ccc1OCc1ccccc1 (configuration not stated),-1.87% (inactive)
22,O=c1[nH]cccc1-c1nc2ccccc2n1Cc1ccc(Cl)cc1,45% (active)
23,COc1ccc(OC)c(NC(=O)N[C@H](Cc2ccccc2)C(=O)NN)c1,6.48% (inactive)

row,SMILES,inhibition
1,O=C(Nc1ccccc1C(=O)O)c1ccc(N2C(=O)C3CC=CCC3C2=O)cc1 (configuration not stated),3.32% (inactive)
2,COC(=O)c1sc(NC(=S)NC(=O)c2ccc(C)cc2)nc1C,60.9% (active)
3,O=C(O)c1cc(Cl)c(Cl)cc1C(=O)Nc1cccc2ncccc12,7.15% (inactive)
4,Cc1nn(C(=O)c2ccoc2C)c(N)c1-c1ccccc1,126% (active)
5,NS(=O)(=O)c1ccc(N=Nc2c(O)[nH]c3ccc(Br)cc23)cc1,15.6% (inactive)
6,O=C1c2ccccc2C(=O)c2c1cccc2N1CCN(Cc2ccccc2)CC1,0.8% (inactive)
7,O=C(O)CCn1c(Cc2ccccc2)nc2ccccc21,-2.47% (inactive)
8,COc1cc(N2CCCC2)c(OC)cc1/C=C(/C#N)c1cccc(Br)c1,-45.9% (inactive)
9,CC1(C)CC[C@]2(C(=O)O)CC[C@]3(C)C(=CCC4[C@@]5(C)CC[C@H](O)C(C)(C)C5[C@H](O)C[C@]43C)[C@@H]2C1 (some centres not stated),1.49% (inactive)
10,O=C(COC(=O)c1cc[n+]([O-])cc1)Nc1ccc(Cl)c(C(F)(F)F)c1,8.04% (inactive)
11,O=C(Nc1ccc(Cl)cc1)N1CCc2[nH]c3ccccc3c2C1,7.58% (inactive)
12,CNC(=O)c1[nH]cnc1C(=O)N[C@@H](CC(C)C)C(=O)OCc1ccccc1,10.1% (inactive)
13,CCNS(=O)(=O)c1ccc(CCC(=O)N2CCN(c3cc(Cl)ccc3C)CC2)cc1,1.35% (inactive)
14,COC1=C(N2CCOCC2)C(=O)c2ccccc2C1=O,5.26% (inactive)
15,CN(C)/C=C(/C(=O)c1ccc(F)cc1)S(=O)(=O)c1ccc(F)cc1,3.44% (inactive)
16,CCn1c(SCc2ccccc2)nc2cc(OC)c(OC)cc2c1=O,-3.64% (inactive)
17,COc1ccc(Cl)cc1NC(=O)C(C)N1CCc2ccccc21 (configuration not stated),-0.08% (inactive)
18,CNS(=O)(=O)c1ccc(NC(=O)C2CC(=O)N(c3ccc(Cl)cc3)C2)cc1 (configuration not stated),1.34% (inactive)
19,CN(C)C=NC(=O)c1cccn1-c1ncc(C(F)(F)F)cc1Cl,3.24% (inactive)
20,CCN(C[C@H]1N[C@@](CC)(C(=O)OC)[C@H]2C(=O)N(Cc3ccccc3)C(=O)[C@@H]12)S(=O)(=O)c1ccc(C(F)(F)F)cc1,7.64% (inactive)
21,Cc1cc2nc3c(=O)n(Cc4ccccc4)c(=O)[nH]c3nc2cc1N,190% (active)
22,OC1CN=C2Sc3ccccc3N2C1 (configuration not stated),12.5% (inactive)
23,CC(OC(=O)c1ccc2noc(-c3ccccc3)c2c1)C(N)=O (configuration not stated),6.97% (inactive)

row,SMILES,inhibition
1,CCOC(=O)c1ccccc1CN1C(=O)c2ccccc2S1(=O)=O,1.98% (inactive)
2,Cc1cc2ccccc2n1CCNC(=O)COc1ccc2ccccc2c1,7.21% (inactive)
3,Nc1cccc2c1C(=O)N(Cc1nnc(-c3ccccc3Br)o1)C2=O,37% (active)
4,CCOC(=O)c1cnc2nc(SCc3ccccc3Cl)[nH]n2c1=O,-4.26% (inactive)
5,COc1ccc2[nH]c(=O)c(CN(Cc3cccnc3)S(=O)(=O)c3ccccc3F)cc2c1,8.84% (inactive)
6,COC(=O)[C@H]1[C@H]2C[C@H]3c4[nH]c5ccccc5c4CCN3C[C@@H]2CC[C@@H]1O,8.5% (inactive) and 48.8% (active)
7,CC(C)c1nc2sc3c(c2c(=O)n1N)CC(C)(C)OC3,2.68% (inactive)
8,O=C(OCC1O[C@@H](OC(=O)c2cc(O)c(O)c(O)c2)[C@@H](OC(=O)c2cc(O)c(O)c(O)c2)[C@@H](OC(=O)c2cc(O)c(O)c(O)c2)[C@@H]1OC(=O)c1cc(O)c(O)c(O)c1)c1cc(O)c(O)c(O)c1 (some centres not stated),34.6% (active)
9,N#C/C(=C/c1cccc([N+](=O)[O-])c1)c1nnc2n1CCCCC2,-1.89% (inactive)
10,CC(=O)N1CCN(S(=O)(=O)c2cccc(C(=O)NC3CCC(C)CC3)c2)CC1 (configuration not stated),1.54% (inactive)
11,COc1ccc(NC(=O)C(C)SCc2ccccc2)cc1 (configuration not stated),4.3% (inactive)
12,CSc1ccccc1NC(=O)C(C)N1C(=O)c2ccccc2S1(=O)=O (configuration not stated),-0.85% (inactive)
13,CC(C)CCn1c(=O)c2c(nc3n2CCCN3Cc2ccccc2)n(C)c1=O,2.24% (inactive)
14,Cc1cccc(OCC(=O)NCC(=O)N/N=C/c2ccc(N(C)C)cc2)c1,1.86% (inactive)
15,CC1CC(C)CN(S(=O)(=O)c2cccc(C(=O)N3C(=O)c4cccc(N)c4C3=O)c2)C1 (configuration not stated),31.4% (active)
16,COc1cc2c(C(=O)N3CCN(C)CC3)c(CSc3ccccc3)n(C)c2cc1Br,0.62% (inactive)
17,Cc1ccc(C(=O)NCC(=O)OCC(=O)Nc2cccc(S(=O)(=O)N3CCCC3)c2)cc1C,7.23% (inactive)
18,O=C(CSc1ccc2nnc(-c3ccccc3)n2n1)N1CCCc2ccccc21,-1.09% (inactive)
19,COc1ccccc1N1CC(C(=O)NCCN2C(=O)S/C(=C\c3cccnc3)C2=O)CC1=O (configuration not stated),4.79% (inactive)
20,Cc1ccc(C(=O)NC(=S)Nc2ccccc2C)cc1,-1.38% (inactive)
21,CC1OC2C(OC1C)N(S(C)(=O)=O)CCN2S(C)(=O)=O (configuration not stated),3.56% (inactive)
22,O=C(Nc1cccc(F)c1)[C@@H]1CCCN1,4.36% (inactive)
23,CS(=O)(=O)N1CCN(C(=O)CSc2ccccc2)CC1,2.68% (inactive)

row,SMILES,inhibition
1,CCOc1ccc(C2=CC(c3ccccc3)n3ncnc3N2)cc1 (configuration not stated),11.7% (inactive)
2,CC(C)N(C)C(=O)CCc1nnc(CCc2c[nH]c3ccccc23)o1,7.03% (inactive)
3,O=C(C1=C(O)C(=O)N(CCOCCO)C1c1ccccn1)c1cccs1 (configuration not stated),5.95% (inactive)
4,O=C(Cc1ccc(S(=O)(=O)N2CCOCC2)s1)N1CCN(c2ccc(C(F)(F)F)cc2[N+](=O)[O-])CC1,8.86% (inactive)
5,Cc1ccc(NC(=O)C(C)c2cccc(C(=O)c3ccccc3)c2)cc1 (configuration not stated),2.46% (inactive)
6,CC(NC(=O)c1ccco1)c1ccc2c(c1)OCO2 (configuration not stated),-0.47% (inactive)
7,COc1ccc(NC(=O)CN(C)C(=O)c2cc(-c3ccc(C)o3)nc3ccccc23)cc1,1.85% (inactive)
8,COc1cccc(NC(=O)NCCN2CCCCC2)c1,11.7% (inactive)
9,CN(C)c1ccc(Nc2c3c4c(cccc4n(C)c2=O)C(=O)c2ccccc2-3)cc1,53.9% (active)
10,C=CCSc1nnc(N2C(=O)C(O)=C(C(=O)c3ccco3)C2c2ccc(F)cc2)s1 (configuration not stated),44.5% (active)
11,O=C(CCc1ccccc1)Nc1ccc(NC(=O)C2CC2)nc1,8.07% (inactive)
12,Cc1ccc(C2(C)NC(=O)N(CC(=O)N3CC(=O)Nc4ccccc43)C2=O)cc1 (configuration not stated),-0.04% (inactive)
13,Cc1ccc(OCC(=O)Nc2ccc(C(=O)O)cc2NC(=O)COc2ccc(C)c(C)c2)cc1C,8.42% (inactive)
14,COC(=O)CCCC1=CC2=CC(=O)C(C)(OC(=O)c3cccs3)C(=O)C2=CN1CC(C)C (configuration not stated),5.88% (inactive)
15,C1=C(N2CCOCC2)/C(=C/c2nc3ccccc3[nH]2)CC1,72.7% (active)
16,COC(=O)c1sc(-c2ccc(C(C)(C)C)cc2)cc1NC(=O)/C=C/C(=O)O,-0.27% (inactive)
17,Cc1cccc(N2C(=O)SC(SC(=Nc3ccccc3)Nc3ccccc3)C2=O)c1 (configuration not stated),10.3% (inactive)
18,CCOC(=O)c1cc2n(c1N)-c1ccccc1C2=O,117% (active)
19,COC(=O)c1cc(C(=O)N(Cc2ccccc2)c2ccccn2)cc([N+](=O)[O-])c1,3.82% (inactive)
20,COc1ccc(C(=O)CN2C(=O)NC3(CCc4ccccc43)C2=O)c(OC)c1 (configuration not stated),0.18% (inactive)
21,Cc1ccc(/C=C(\C#N)C(=O)Nc2cccc3ncccc23)o1,59.6% (active)
22,CC1=C(C(=O)OCc2ccccc2)C(c2ccco2)n2ncnc2N1 (configuration not stated),0.86% (inactive)
23,CCC(C)[C@H](NC(=O)N1CCn2c1nc1ccccc12)C(=O)NCc1ccc(OC)cc1 (some centres not stated),12.5% (inactive)
